These results are taken from PubChem BioAssay (NCI).

Compounds without any hit were thinned out: in the full panel of roughly 83,000, 20% have a hit.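 Single-dose data. Exposure time 48 hours. Values below 10 considered active.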 A number with no mark means an inactive call. The source made the active and inactive calls.

What all share (assay): NCI-60 one-dose screen, 48 h (100 = growth as untreated, 0 = no growth, -100 = all killed)
Common to all, as to settings: 10 µM unless noted

Assay [1] has as its system SK-MEL-2 melanoma.
Assay [2] deals with EKVX NSCLC.
The test system of assay [3] is SN12C renal.
In assay [4] the test system is UO-31 renal.
Assay [5] concerns TK-10 renal.
Assay [6] has as its system ACHN renal.
Assay [7] concerns CAKI-1 renal.
Assay [8] deals with CCRF-CEM leukemia.
Assay [9] concerns MOLT-4 leukemia.
Assay [10] deals with SR leukemia.
The test system of assay [11] is RPMI-8226 leukemia.
For assay [12], the system named is OVCAR-8 ovarian.
The test system of assay [13] is OVCAR-5 ovarian.
Assay [14] has as its system OVCAR-4 ovarian.
Assay [15] deals with IGROV1 ovarian.
In assay [16] the test system is OVCAR-3 ovarian.
Assay [17] relates to HS 578T breast.
Assay [18] concerns NCI/ADR-RES ovarian.
Assay [19] deals with SK-OV-3 ovarian.

Regarding `O=c1cc(-c2ccc(OCc3ccccc3)cc2)oc2c(I)c(OCc3ccccc3)cc(OCc3ccccc3)c12`, the growth in assay [1] is 113%; in assay [2], 109%; in assay [3], 101%; in assay [4], 80%; in assay [5], 96.5%; in assay [6], 98.5%. Moreover, the growth in assay [7] was 84.2%; in assay [8], 97.8%; in assay [9], 113%; in assay [10], 94.3%; in [11], 108%; in [12] it was 99.6%. The growth in [13] is 103%; in assay [14], 100%; in [15], 100%; in [16], 104%; in assay [17], 88.3%; in assay [18] it was 101%.
As to `CC[C@]1(O)C[C@H]2CN(CCc3c([nH]c4ccccc34)[C@@](C(=O)OC)(c3cc4c(cc3OC)N(C=O)[C@H]3[C@@](O)(C(=O)OC)[C@H](OC(C)=O)[C@]5(CC)C=CCN6CC[C@]43[C@@H]65)C2)C1`, the growth in [1] is 58%; in assay [2], 27.1%; in assay [3], 39.9%; in assay [4] it was 28.6%; in assay [5], 60.8%; in [6] it was 36.3%. Moreover, the growth in assay [7] was 26.5%; in [8], 5.75% (active); in [9] it was 5.04% (active); in assay [10], 9.82% (active); in assay [11] it was -5.85% (active); in assay [13], -47.6% (active). Besides, the growth in assay [14] was 49.2%; in assay [19] it was -7.88% (active); in [15], 4.04% (active); in assay [16] it was -41.4% (active); in assay [18], -62.6% (active).
As for `Cl.Fc1c[c-]c(-c2ccccn2)c(F)c1.[Pt].c1ccc([PH+](c2ccccc2)c2ccccc2[PH+](c2ccccc2)c2ccccc2)cc1`, the growth in assay [1] is -82.1% (active); in assay [2] it was -94.8% (active); in assay [3], -81.3% (active); in [4], -98.8% (active); in assay [5], -87.2% (active); in [6], -100% (active). Besides, the growth in [7] was -90.5% (active); in assay [8], -43.6% (active); in assay [9], -28.3% (active); in assay [10], -6.47% (active); in assay [12] it was -44.5% (active); in assay [13], -94.3% (active). For the same compound, the growth in assay [14] is -97.3% (active); in [15], -77.9% (active); in [16] it was -96.4% (active); in [17], -50.3% (active); in [18] it was -35.5% (active).
Regarding `Cc1[nH]c(-c2nc3ccccc3[nH]2)c(C)c1C(=O)N1CCOCC1`, the growth is 99.6% in assay [1]; 91.2% in assay [2]; 86.8% in [3]; 82.2% in assay [4]; 106% in assay [5]; 98.3% in assay [6]. Further, the growth in assay [7] is 101%; in [8] it was 112%; in assay [9], 105%; in assay [10] it was 98.6%; in assay [12], 106%; in assay [13], 98%. Further, the growth in assay [14] was 99.8%; in [15], 99.4%; in [16], 103%; in assay [17] it was 90.4%; in assay [18], 101%.
Regarding `COc1ccc(C(=O)/C=C/C23c4ccccc4C(c4ccccc42)C2C(=O)NC(=O)C23)cc1` (centres undefined), the growth in assay [1] is 103%; in [2], 87.5%; in assay [3] it was 86.9%; in assay [4], 72.6%; in [5] it was 114%; in assay [6], 95.4%. Moreover, the growth in [7] is 90.7%; in assay [8] it was 89.8%; in assay [9] it was 87.3%; in assay [10] it was 75.5%; in assay [12], 88.3%; in assay [13] it was 91.4%. The growth was 88.5% in assay [14]; 98.8% in [15]; 95.9% in [16]; 77.6% in [17]; 90.1% in assay [18].
For `CCn1c(Sc2nnc(NC(=O)CSC(=S)N3CCCCC3)s2)nc2c1c(=O)n(C)c(=O)n2C`, the growth in assay [1] was 81.2%; in assay [2] it was 88.5%; in assay [3], 96.6%; in assay [4], 79.8%; in [5] it was 95.8%; in assay [6], 77.5%. For the same compound, the growth in assay [7] is 47.7%; in [8], 84.7%; in [9] it was 97.6%; in assay [10] it was 44.8%; in [12], 92.8%; in assay [13], 93.6%. The growth is 84% in assay [14]; 78.5% in assay [15]; 56.5% in [16]; 91.4% in assay [17]; 42.2% in [18].
On to `N#C/C(=C\c1ccc(Br)cc1)n1nnc2cc(Cl)c(Cl)cc21`, for which the growth in assay [1] was 33.9%; in assay [2], 59.6%; in assay [3], 35%; in assay [4] it was 35.1%; in assay [5] it was 59.6%; in assay [6], 41%. In addition, the growth in [7] is 21.9%; in assay [8] it was 8.21% (active); in assay [9], 6.13% (active); in [10], 10%; in assay [12], 22.2%; in assay [13], 46.2%. In addition, the growth in assay [14] was 21.6%; in assay [15] it was 23.3%; in [16], 5.17% (active); in assay [17] it was 51.3%; in assay [18], 7.03% (active).
For the compound `COc1cc(-c2ccc(-c3ccc(C(=N)N)nc3)s2)cc(OC)c1OC`, the growth is 89.3% in assay [1]; 89.9% in [2]; 66.6% in assay [3]; 70.5% in [4]; 102% in [5]; 47.1% in assay [6]. In addition, the growth is 95.9% in assay [7]; 10.9% in assay [8]; 23.8% in [9]; 6.31% (active) in assay [10]; 57.2% in assay [12]; 81% in [13]. The growth in assay [14] was 60.9%; in [15], 62.5%; in [16] it was -41.9% (active); in assay [17] it was 64.4%; in assay [18] it was 78.6%.
`Cc1[nH]c(-c2nc3ccccc3[nH]2)c(C)c1C(=O)NNc1ccc(Cl)cc1`: the growth was 103% in assay [1]; 94.2% in [2]; 90.7% in assay [3]; 72.5% in [4]; 106% in assay [5]; 102% in assay [6]. The growth in assay [7] is 80.2%; in assay [8], 94.6%; in assay [9], 81.6%; in assay [10], 88.6%; in assay [12], 90.2%; in assay [13], 101%. Further, the growth is 88.2% in [14]; 88% in assay [15]; 98.4% in assay [16]; 92.7% in assay [17]; 96.3% in assay [18].
For `CC(=O)c1cc2c(o1)C(=O)c1ccccc1C2=O`, the growth in assay [1] was -69.4% (active); in assay [2], -81% (active); in [3] it was -81.2% (active); in [4], -98.1% (active); in assay [5], -96.4% (active); in assay [6] it was -98.3% (active). In addition, the growth in assay [7] is -98.4% (active); in [8], -74.8% (active); in [9] it was -43% (active); in assay [10], 1.01% (active); in assay [11], -44% (active); in assay [12], -43.8% (active). Moreover, the growth was -86.1% (active) in assay [13]; -96.9% (active) in [14]; -66.9% (active) in assay [15]; -85.5% (active) in assay [16]; -13.2% (active) in [18].
As for `O=C1Nc2ccccc2/C1=N/N=C/c1c[nH]c2ccccc12`, the growth in [1] was 55.5%; in [2], 21.8%; in assay [3], 73.8%; in assay [4], 26.4%; in [5], 78.4%; in assay [6], 48.3%. The growth in [7] was 17.8%; in assay [8], 83.3%; in assay [9] it was 71.8%; in [10], 67%; in assay [12] it was 70.4%; in [13], 81.6%. In addition, the growth is 59.9% in [14]; 35.7% in assay [15]; 69.5% in assay [16]; 15% in assay [17]; 91% in [18].
As for `Cc1[nH]c(-c2nc3ccccc3[nH]2)c(C)c1C(=O)N1CCc2sccc2C1`, the growth in [1] is 107%; in [2] it was 91.9%; in assay [3], 89.2%; in assay [4] it was 77.9%; in [5], 106%; in assay [6], 99.5%. Besides, the growth was 85.1% in assay [7]; 88.7% in assay [8]; 93.3% in assay [9]; 97.7% in [10]; 91.2% in [12]; 83.5% in assay [13]. For the same compound, the growth in assay [14] was 83.3%; in assay [15] it was 98.5%; in assay [16], 95%; in assay [17], 87.7%; in [18], 93.2%.
As to `Cc1cc(-c2ccc(N(C)C)cc2)c2sc(=O)[nH]c2n1`, the growth in assay [1] is 56%; in assay [2], 77.5%; in assay [3], 76.7%; in [4] it was 55.3%; in assay [5], 97.7%; in assay [6], 83.2%. Moreover, the growth was 46.9% in [7]; 60% in assay [8]; 63.2% in assay [9]; 40.1% in assay [10]; 70.6% in assay [11]; 76.9% in [12]. The growth is 85% in assay [13]; 83.2% in assay [14]; 61.5% in assay [15]; 68.9% in [16]; 48.1% in assay [17]; 45.5% in [18].
Regarding `COc1ccc(C2CC(c3ccccc3)=NN2c2nc(C)c(C(C)=O)s2)cc1` (centres undefined), the growth in [1] is 98.4%; in assay [2], 94.6%; in assay [3], 105%; in assay [4], 77.4%; in assay [5] it was 110%; in assay [6], 95.5%. Also, the growth in [7] was 86.6%; in [8], 96.3%; in assay [9], 102%; in assay [10], 97.7%; in [11], 99%; in assay [13] it was 105%. For the same compound, the growth is 97.1% in assay [14]; 103% in [15]; 98.5% in [16]; 93.3% in assay [17]; 102% in assay [18].
With `N#C/C=C(\c1ccc([N+](=O)[O-])cc1)n1nnc2cc(Cl)c(Cl)cc21`, the growth in assay [1] is 65.8%; in [2] it was 38.6%; in assay [3], -20.1% (active); in assay [4] it was -70.9% (active); in assay [5], -16.2% (active); in [6] it was -85% (active). Moreover, the growth in [7] is 40.9%; in [8], 9.49% (active); in assay [9], 22.4%; in assay [10], 13%; in assay [12], 15.7%; in assay [13], 10.1%. The growth in assay [14] was 0.234% (active); in assay [15] it was -43% (active); in [16], -48% (active); in assay [17] it was 27.8%; in assay [18], -4.34% (active).
`CCCc1cc(=O)oc2c3c(c4c(c12)OC(C)(C)C=C4)O[C@@H](C)[C@H](C)C3=O`: the growth in assay [1] was 97.1%; in assay [2], 63%; in assay [3], 82.7%; in assay [4], 71.9%; in assay [5] it was 83.2%; in assay [6], 84.2%. The growth in assay [7] is 72.8%; in [8], 70.3%; in assay [9] it was 69.1%; in assay [10], 65.4%; in [11], 56.1%; in [13] it was -19.4% (active). The growth was 67.8% in assay [14]; 92.3% in [19]; 74.8% in assay [15]; 86.6% in assay [16]; 0.517% (active) in [18].
